Among the test systems are RPMI-8226 leukemia; OVCAR-8 ovarian; OVCAR-5 ovarian; OVCAR-4 ovarian; SK-OV-3 ovarian; HS 578T breast; NCI/ADR-RES ovarian; T-47D breast; BT-549 breast; MDA-MB-435 melanoma; SW-620 colon; MCF7 breast; HCT-116 colon; HCC-2998 colon; KM12 colon; IGROV1 ovarian; OVCAR-3 ovarian.
Common to all, as to assay: NCI-60 one-dose screen, 48 h (100 = growth as untreated, 0 = no growth, -100 = all killed)
Holding throughout (conditions): 10 µM unless noted

This is part of a sample that, as a whole, favours compounds with a hit. Of some 83,000 tested, about 20% had one in any assay.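 48-hour exposure, single concentration, 96-well plates; percent growth endpoint where 0 means no net growth. Active: below 10.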 Unmarked numbers belong to inactive results. Calls of active or inactive are those of the source.

For `C=CCn1c(SCC(=O)Nc2cccc(C(=O)/C=C/c3ccc(Br)cc3)c2)nc2ccccc2c1=O`, the growth with RPMI-8226 leukemia is -3.89% (active); in the test on OVCAR-8 ovarian it was 81.6%; in the test with OVCAR-5 ovarian, 96.2%; with OVCAR-4 ovarian, 87.9%; in the test with SK-OV-3 ovarian it was 108%; in the test with HS 578T breast it was 83.3%. Further, the growth in the test on NCI/ADR-RES ovarian is 91.5%; in the test with T-47D breast it was 76%; in the test on BT-549 breast, 45.8%; in the test with MDA-MB-435 melanoma it was 86.9%; in the test on SW-620 colon it was 76.3%; in the test on MCF7 breast, 26.6%. Besides, the growth with HCT-116 colon was 8.62% (active); in the test on HCC-2998 colon, 93.8%; with KM12 colon it was 81.3%.
Regarding `Clc1ccccc1/C=C/c1nn2c(-c3ccncc3)nnc2s1`, the growth in the test on RPMI-8226 leukemia is 101%; with OVCAR-8 ovarian, 103%; with OVCAR-5 ovarian, 109%; in the test on OVCAR-4 ovarian it was 103%; with SK-OV-3 ovarian, 121%; in the test on IGROV1 ovarian it was 102%. For the same compound, the growth in the test on HS 578T breast was 97.7%; in the test with T-47D breast, 95%; in the test on BT-549 breast, 107%; in the test with MDA-MB-435 melanoma, 103%; in the test with SW-620 colon, 108%; with MCF7 breast, 66.4%. The growth in the test with HCT-116 colon was 96.5%; with HCC-2998 colon, 101%; with KM12 colon, 110%.
Consider `C/C(=C(/c1ccc(O)cc1)c1ccc(OCCN2CCCC2)cc1)c1ccc(Cl)cc1`, for which the growth in the test with RPMI-8226 leukemia is -4.71% (active); in the test with OVCAR-8 ovarian it was 64.6%; with OVCAR-5 ovarian, 60.1%; in the test with OVCAR-4 ovarian, 65.4%; with IGROV1 ovarian, 55.4%; in the test on HS 578T breast, 48.4%. For the same compound, the growth was 64.2% in the test on NCI/ADR-RES ovarian; 24.9% with T-47D breast; 89.6% in the test with BT-549 breast; 20% in the test with MDA-MB-435 melanoma; -57.1% (active) in the test with SW-620 colon; 5.58% (active) with MCF7 breast. Besides, the growth in the test with HCT-116 colon is 36.6%; with HCC-2998 colon, 17.2%; with KM12 colon, 46.5%.
Consider `COc1cc2c3c(n(CCCNC4CCCC4)c(=O)c2cc1OC)-c1cc2c(cc1C3=O)OCO2`, for which the growth in the test on RPMI-8226 leukemia is -40.1% (active); with OVCAR-8 ovarian, -70.2% (active); with OVCAR-5 ovarian, -81.3% (active); with OVCAR-4 ovarian, 71.9%; in the test with IGROV1 ovarian, -48.7% (active); in the test on HS 578T breast, 93.3%. Further, the growth with T-47D breast was 86%; with BT-549 breast, 74.8%; with MDA-MB-435 melanoma, -49.6% (active); in the test on SW-620 colon, -83.6% (active); with MCF7 breast it was -74.8% (active); in the test on HCT-116 colon, -90.9% (active). For the same compound, the growth with HCC-2998 colon is 23.2%; with KM12 colon, 65.6%.
Turning to `CC(=O)Nc1ccc(NC(=O)Nc2cccc(-c3nc(-c4ccc(NC(=O)c5cccs5)cc4Cl)no3)c2)cc1C(F)(F)F`, the growth in the test with OVCAR-8 ovarian is -15.8% (active); with OVCAR-5 ovarian, -37.9% (active); with OVCAR-4 ovarian it was -94.5% (active); with SK-OV-3 ovarian it was -66% (active); in the test on IGROV1 ovarian, -57.6% (active); in the test with OVCAR-3 ovarian it was -63.4% (active). For the same compound, the growth in the test on HS 578T breast was -28.3% (active); with NCI/ADR-RES ovarian, 55.5%; in the test on T-47D breast, -59.4% (active); with BT-549 breast it was -26.7% (active); in the test on SW-620 colon, -51.3% (active); in the test on MCF7 breast, -58.1% (active). Also, the figures for the growth in the test on HCT-116 colon, in the test with HCC-2998 colon and in the test on KM12 colon were -22.2% (active), -65.1% (active) and -50.1% (active), respectively.
As for `CC1(C)CC[C@]2(C(=O)N3CCCN(CC#N)CC3)CC[C@]3(C)C(=CC[C@@H]4[C@@]5(C)CC[C@H](O)C(C)(C)[C@@H]5CC[C@]43C)[C@H]2C1`, the growth in the test on RPMI-8226 leukemia was 19.9%; with OVCAR-8 ovarian, 55.7%; with OVCAR-5 ovarian, 84.1%; with OVCAR-4 ovarian it was 86.7%; in the test on SK-OV-3 ovarian it was 83.7%; in the test with IGROV1 ovarian it was 66.1%. The growth with HS 578T breast was 78.8%; in the test on NCI/ADR-RES ovarian, 57.2%; in the test with T-47D breast, 52.1%; with BT-549 breast it was 61.4%; in the test with MDA-MB-435 melanoma, 59.8%; with SW-620 colon, 27.8%. For the same compound, the values for the growth with HCT-116 colon and with KM12 colon were -47.6% (active) and 54.1%, respectively.
For the compound `CC1COc2c(N3CCN(C)CC3)c(F)cc3c(=O)c(C(=O)N/N=C/c4cc[nH]c4)cn1c23` (configuration not stated), the growth in the test with RPMI-8226 leukemia is 45.3%; in the test with OVCAR-8 ovarian, 19.4%; in the test with OVCAR-5 ovarian, 77.8%; with OVCAR-4 ovarian, 44.6%; in the test with HS 578T breast, 67.5%; with NCI/ADR-RES ovarian, 94.2%. Further, the growth in the test on T-47D breast is 47.2%; with BT-549 breast, 59.5%; with MDA-MB-435 melanoma it was 12.2%; in the test on SW-620 colon it was -46.4% (active); with MCF7 breast, -5.35% (active); in the test on HCT-116 colon, -80.1% (active). Moreover, the figures for the growth with HCC-2998 colon and in the test with KM12 colon were 22.6% and 46.4%, respectively.
For the compound `CS(=O)(=O)c1nccc(-c2c(-c3ccc(F)c(OCCc4ccccc4)c3)nc3sccn23)n1`, the growth in the test with RPMI-8226 leukemia was 54.7%; in the test with OVCAR-8 ovarian it was 87.5%; in the test on OVCAR-5 ovarian, 100%; with OVCAR-4 ovarian, 98.4%; in the test on SK-OV-3 ovarian, 121%; in the test with IGROV1 ovarian, 59.3%. In addition, the growth with HS 578T breast was 113%; in the test on T-47D breast, -4.49% (active); in the test with BT-549 breast, 104%; in the test with MDA-MB-435 melanoma it was 104%; in the test on SW-620 colon, 103%; in the test on MCF7 breast, 4.77% (active). For the same compound, the growth in the test on HCT-116 colon is 92.5%; in the test with HCC-2998 colon it was -46.4% (active); with KM12 colon, 77.5%.
As for `COc1ccc(-c2cc(-c3cccc4ccccc34)n3c(n2)nc2ccccc23)cc1`, the growth in the test on RPMI-8226 leukemia is 32.7%; in the test with OVCAR-8 ovarian, 42.1%; with OVCAR-5 ovarian, 81.1%; in the test with OVCAR-4 ovarian, 64.8%; in the test with IGROV1 ovarian it was 48.7%; with HS 578T breast, 55%. Further, the growth in the test with NCI/ADR-RES ovarian was 54.2%; with T-47D breast it was 24.2%; with BT-549 breast it was 69.9%; with MDA-MB-435 melanoma, 53.4%; with SW-620 colon, 40.6%; with MCF7 breast it was 19.6%. Moreover, the growth in the test on HCT-116 colon was 37.9%; in the test with HCC-2998 colon, 88.3%; in the test on KM12 colon, 62.4%.
In the case of `C=C(C)[C@@H]1CC[C@]2(C)[C@H](CC=C3[C@@H]4CC(C)(C)CC[C@]4(C(=O)NCC#CCN4CCN(C)CC4)CC[C@]32C)[C@@]1(C)CCC#N`, the growth in the test with RPMI-8226 leukemia is 42.4%; in the test with OVCAR-8 ovarian, 85.9%; in the test with OVCAR-5 ovarian it was 89.8%; in the test on OVCAR-4 ovarian, 70.6%; with SK-OV-3 ovarian it was 94.5%; in the test on IGROV1 ovarian, 54.3%. For the same compound, the growth in the test with HS 578T breast is 71.7%; with NCI/ADR-RES ovarian, 62.5%; in the test with T-47D breast it was 61.7%; with BT-549 breast, 69.3%; in the test with SW-620 colon, 43.8%; with MCF7 breast, 27%. The growth with HCT-116 colon is 17.5%; in the test on HCC-2998 colon it was 55.2%; in the test with KM12 colon it was 43.6%.

Source of the values: PubChem BioAssay (NCI).
